These results are taken from PubChem BioAssay.

Calls of active or inactive are those of the source.

The target in assay [1] is Albumin (Bos taurus) (UniProt P02769). Description: bovine serum albumin binders on microarray, profiling panel, artefact control for SMM control protein annotation, biochemical, small-molecule microarray, Alexa647 label, 635/667 nm fluorescence (AID 1118).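 Note: score merges 667 nm emission intensity and signal-to-noise per printed compound spot.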 Particulars: BSA-A647 binding, fluorescence 635 nm, higher = more signal.
Sequence of Albumin (Bos taurus) (P02769 whole entry, looked up): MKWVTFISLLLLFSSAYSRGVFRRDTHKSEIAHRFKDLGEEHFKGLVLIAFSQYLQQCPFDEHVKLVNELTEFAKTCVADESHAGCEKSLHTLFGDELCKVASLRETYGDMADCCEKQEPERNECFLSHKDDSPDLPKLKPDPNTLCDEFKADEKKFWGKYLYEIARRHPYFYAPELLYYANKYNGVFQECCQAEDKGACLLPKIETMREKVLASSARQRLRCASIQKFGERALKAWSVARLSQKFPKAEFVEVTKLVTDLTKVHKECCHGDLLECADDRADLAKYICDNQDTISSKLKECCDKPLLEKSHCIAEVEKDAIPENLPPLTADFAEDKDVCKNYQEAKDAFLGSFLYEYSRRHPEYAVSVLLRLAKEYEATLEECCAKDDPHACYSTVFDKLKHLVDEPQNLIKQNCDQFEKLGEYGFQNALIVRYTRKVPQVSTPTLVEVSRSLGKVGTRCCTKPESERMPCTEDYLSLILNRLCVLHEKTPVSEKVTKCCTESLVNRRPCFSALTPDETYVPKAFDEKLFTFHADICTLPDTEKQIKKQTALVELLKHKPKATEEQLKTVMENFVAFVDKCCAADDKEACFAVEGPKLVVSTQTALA
Assay [2] in a line: small-molecule microarray binders of probe aXIP, primary screen, biochemical, NeuroSMM set, 635/667 nm fluorescence (AID 1119).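 Note: probe is the protein aXip251-270 applied at 1 µg/mL to compound-printed slides; binding of probe to printed compounds measured as 667 nm fluorescence plus signal to noise.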 Particulars: higher = more signal, called active from +8 up or from −8 down.
Assay [3] can be described thus: small-molecule binders of probe aNOTCH3, primary screen, biochemical, small-molecule microarray, 635/667 nm fluorescence (AID 1120).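 Note: probe is a biotin-tagged antibody raised against NOTCH3 rather than NOTCH3 protein; score merges spot fluorescence near 667 nm with spot signal to noise.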 The conditions noted are these: higher = more signal.
Assay [4] in a line: small-molecule binders of probe aNOTCH2, primary screen, biochemical, small-molecule microarray, 635/667 nm fluorescence (AID 1121).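 Note: score merges feature fluorescence read at 667 nm with its signal to noise.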 The conditions noted are these: higher = more signal.
The target in assay [5] is Carbonic anhydrase 2 (Homo sapiens) (UniProt P00918). Kind of assay: CAII small-molecule binders, profiling panel, biochemical, small-molecule microarray, Alexa647-labelled CAII (AID 1122). Particulars: CAII-A647 binding fluorescence, higher = more signal.
Assay [6] can be described thus: COS7 lysate on small-molecule microarray, probe aHis, 635 nm (AID 1123).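 Note: z-score combines 667nm fluorescence intensity with signal-to-noise per printed compound spot.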 The conditions noted are these: COS7 cell lysate, fluorescence, higher = more signal.
Assay [7] can be described thus: compound binding in COS7 lysate, probe aLAP1, primary screen, cell lysate, small-molecule microarray (AID 1124).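 Note: lysate comes from COS7 cells expressing LAP1 and is applied at 0.3 µg/mL; score merges spot fluorescence near 667 nm with signal-to-noise over triplicate slides.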 The conditions noted are these: probe aLAP1, fluorescence, higher = more signal.
Assay [8] concerns Sam68 (KHDRBS1). Kind of assay: Sam68 small-molecule binders, primary screen, biochemical, small-molecule microarray, 635 nm fluorescence (AID 1125).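 Note: score merges 667 nm channel intensity with signal to noise over triplicate slides.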 Particulars: small-molecule microarray binding, higher = more signal.
Assay [9] relates to Chordin-like protein 2 (CHRDL2). Description: CHRDL2 small-molecule binders, primary screen, biochemical, small-molecule microarray, 635 nm fluorescence (AID 1126).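 Note: printed compound slides probed with Chrdl2 protein at 4 µg/mL for 1 h at 4 C; score merges 667 nm emission intensity with signal to noise over three replicate slides.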 Particulars: small-molecule microarray binding, fluorescence 635 nm; higher = more signal.
The target in assay [10] is Concanavalin-A (Canavalia ensiformis) (UniProt P02866). Description: ConA small-molecule binders, primary screen, artefact control for SMM control protein annotation, biochemical, small-molecule microarray, Alexa647 label, 635 nm (AID 1127).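 Note: z combines 667 nm emission intensity with signal-to-noise across three replicate slides.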 The conditions noted are these: ConA-A647 binding fluorescence, higher = more signal.
Sequence of Concanavalin-A (Canavalia ensiformis) (P02866 whole entry, looked up): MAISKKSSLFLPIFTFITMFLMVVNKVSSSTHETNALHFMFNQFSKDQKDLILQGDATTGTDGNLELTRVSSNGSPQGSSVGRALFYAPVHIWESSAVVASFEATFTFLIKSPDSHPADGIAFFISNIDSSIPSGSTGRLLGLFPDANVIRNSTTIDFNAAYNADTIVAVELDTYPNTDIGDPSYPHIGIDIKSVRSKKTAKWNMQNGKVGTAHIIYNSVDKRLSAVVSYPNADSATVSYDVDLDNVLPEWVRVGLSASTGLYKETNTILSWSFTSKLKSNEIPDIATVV
A short description of assay [11]: anti-His antibody binders, primary screen, artefact control for SMM control protein annotation, biochemical, small-molecule microarray, 635 nm fluorescence (AID 1128).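 Note: score merges feature fluorescence with signal-to-noise for each printed compound spot.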 Particulars: anti-His Alexa647 antibody binding, higher = more signal.
Assay [12] has as its system Human papillomavirus type 1a E7 protein (residues 1-88). Kind of assay: HPV1a E7 small-molecule binders, primary screen, biochemical, small-molecule microarray, residues 1-88, 635 nm (AID 1129). Particulars: small-molecule microarray binding, fluorescence 635 nm; higher = more signal.
The target in assay [13] is Focal adhesion kinase 1 (Homo sapiens) (UniProt Q05397). Kind of assay: small-molecule microarray binders of FAK, primary screen, biochemical, 635/667 nm fluorescence, BSA, DTT (AID 1130).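 Note: composite of spot emission at 667 nm and signal to noise over triplicate slides.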 The conditions noted are these: PTK2 binding, 635 nm fluorescence, higher = more signal.
Sequence of Focal adhesion kinase 1 (Homo sapiens) (Q05397 whole entry, looked up): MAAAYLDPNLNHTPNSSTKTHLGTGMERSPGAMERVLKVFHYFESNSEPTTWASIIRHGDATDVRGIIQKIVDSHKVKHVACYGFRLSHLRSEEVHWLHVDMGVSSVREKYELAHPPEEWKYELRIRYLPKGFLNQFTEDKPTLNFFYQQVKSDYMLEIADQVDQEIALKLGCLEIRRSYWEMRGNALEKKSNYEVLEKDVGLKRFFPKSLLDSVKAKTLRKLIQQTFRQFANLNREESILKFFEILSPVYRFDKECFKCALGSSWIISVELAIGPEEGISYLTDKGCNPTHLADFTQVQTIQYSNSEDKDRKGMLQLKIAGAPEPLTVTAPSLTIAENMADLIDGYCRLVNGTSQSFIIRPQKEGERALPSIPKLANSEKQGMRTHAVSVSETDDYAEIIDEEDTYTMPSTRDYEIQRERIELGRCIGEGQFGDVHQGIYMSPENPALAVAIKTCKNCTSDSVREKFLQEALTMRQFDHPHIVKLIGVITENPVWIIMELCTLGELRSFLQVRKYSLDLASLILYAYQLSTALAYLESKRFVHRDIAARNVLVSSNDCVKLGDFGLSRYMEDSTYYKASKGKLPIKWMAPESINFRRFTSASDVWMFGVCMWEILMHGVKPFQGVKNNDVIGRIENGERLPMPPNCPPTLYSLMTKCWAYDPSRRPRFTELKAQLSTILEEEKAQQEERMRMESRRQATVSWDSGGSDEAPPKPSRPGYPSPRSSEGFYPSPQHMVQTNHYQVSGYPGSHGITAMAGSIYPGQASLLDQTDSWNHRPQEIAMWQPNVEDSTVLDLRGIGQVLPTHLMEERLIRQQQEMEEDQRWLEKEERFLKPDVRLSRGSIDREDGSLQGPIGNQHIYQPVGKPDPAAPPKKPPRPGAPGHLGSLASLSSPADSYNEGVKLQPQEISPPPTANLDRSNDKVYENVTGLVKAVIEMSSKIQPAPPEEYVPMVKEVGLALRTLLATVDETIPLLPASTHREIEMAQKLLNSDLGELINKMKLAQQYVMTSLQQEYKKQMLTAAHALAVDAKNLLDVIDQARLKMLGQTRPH
Assay [14] deals with Fibrinogen (Alexa647-labelled). Kind of assay: fibrinogen binders on compound microarrays, profiling panel, artefact control for SMM control-protein annotation, biochemical, small-molecule microarray, 635/667 nm fluorescence (AID 1131).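 Note: z-score merges 667 nm fluorescence with per-spot signal-to-noise over triplicate slides.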 The conditions noted are these: fibrinogen-A647 binding fluorescence, higher = more signal.
Assay [15] addresses Follistatin (Homo sapiens) (UniProt P19883). Description: follistatin binders on small-molecule microarrays, primary screen, biochemical, small-molecule microarray, 635/667 nm fluorescence (AID 1132). Particulars: FST binding, 635 nm fluorescence, higher = more signal.
The target in assay [16] is Fibroblast growth factor 2 (Homo sapiens) (UniProt P09038). Description: FGF2 binders on small-molecule microarrays, primary screen, biochemical, small-molecule microarray, 635/667 nm fluorescence (AID 1133). The conditions noted are these: small-molecule microarray binding, FGF2, fluorescence 635/667; higher = more signal.
Sequence of Fibroblast growth factor 2 (Homo sapiens) (P09038 whole entry, looked up): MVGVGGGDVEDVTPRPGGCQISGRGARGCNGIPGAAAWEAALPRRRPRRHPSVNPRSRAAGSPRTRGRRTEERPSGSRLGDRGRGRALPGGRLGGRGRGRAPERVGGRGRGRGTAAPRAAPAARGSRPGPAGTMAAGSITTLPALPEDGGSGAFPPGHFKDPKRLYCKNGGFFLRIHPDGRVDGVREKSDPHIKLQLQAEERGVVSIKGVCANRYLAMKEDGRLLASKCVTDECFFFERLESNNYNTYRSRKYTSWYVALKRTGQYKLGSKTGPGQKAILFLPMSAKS
A short description of assay [17]: mitochondrial membrane potential change in A549 cells, profiling panel, cell-based, JC-1 fluorescence, basal, 24 h, 100 nL (AID 1138).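 Note: A549 lung adenocarcinoma cells under basal conditions with no added stimulus; test concentration not given here.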 Particulars: higher = more signal.
Assay [18] concerns Lefty1. Kind of assay: Lefty1 binders on small-molecule microarrays, primary screen, biochemical, small-molecule microarray, 635/667 nm fluorescence (AID 1139). Particulars: small-molecule microarray binding, fluorescence 635/667; higher = more signal.
Assay [19] deals with wheat germ agglutinin (Triticum aestivum), Alexa647-labelled. Kind of assay: wheat germ agglutinin binders on compound microarrays, profiling panel, artefact control for SMM control-protein annotation, biochemical, small-molecule microarray, 635/667 nm fluorescence (AID 1140).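 Note: score merges 667 nm feature emission with signal to noise over triplicate slides.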 Particulars: WGA-A647 binding, 635 nm fluorescence, higher = more signal.
Assay [20] has as its target Luciferin 4-monooxygenase (Photinus pyralis) (UniProt P08659). Description: firefly luciferase enzyme inhibitors, primary screen, biochemical, luminescence, purified enzyme, 2006 set (AID 1141).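 Note: cell-free assay with purified firefly luciferase at 100 ng per well in PBS; test concentration not given here.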 The conditions noted are these: SteadyGlo luminescence, 30 min, higher = more signal, called active from +8 up or from −8 down.

Sequence of Follistatin (Homo sapiens) (P19883 whole entry, looked up): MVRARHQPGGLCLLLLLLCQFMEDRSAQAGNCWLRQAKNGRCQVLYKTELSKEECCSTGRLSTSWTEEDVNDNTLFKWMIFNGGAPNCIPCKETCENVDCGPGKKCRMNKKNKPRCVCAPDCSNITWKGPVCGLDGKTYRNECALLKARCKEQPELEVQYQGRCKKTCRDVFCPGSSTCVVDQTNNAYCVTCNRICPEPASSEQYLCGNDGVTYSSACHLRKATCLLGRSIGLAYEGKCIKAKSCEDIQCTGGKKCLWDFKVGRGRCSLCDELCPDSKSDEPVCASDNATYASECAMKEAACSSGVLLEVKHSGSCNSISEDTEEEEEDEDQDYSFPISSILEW
Sequence of Luciferin 4-monooxygenase (Photinus pyralis) (P08659 whole entry, looked up): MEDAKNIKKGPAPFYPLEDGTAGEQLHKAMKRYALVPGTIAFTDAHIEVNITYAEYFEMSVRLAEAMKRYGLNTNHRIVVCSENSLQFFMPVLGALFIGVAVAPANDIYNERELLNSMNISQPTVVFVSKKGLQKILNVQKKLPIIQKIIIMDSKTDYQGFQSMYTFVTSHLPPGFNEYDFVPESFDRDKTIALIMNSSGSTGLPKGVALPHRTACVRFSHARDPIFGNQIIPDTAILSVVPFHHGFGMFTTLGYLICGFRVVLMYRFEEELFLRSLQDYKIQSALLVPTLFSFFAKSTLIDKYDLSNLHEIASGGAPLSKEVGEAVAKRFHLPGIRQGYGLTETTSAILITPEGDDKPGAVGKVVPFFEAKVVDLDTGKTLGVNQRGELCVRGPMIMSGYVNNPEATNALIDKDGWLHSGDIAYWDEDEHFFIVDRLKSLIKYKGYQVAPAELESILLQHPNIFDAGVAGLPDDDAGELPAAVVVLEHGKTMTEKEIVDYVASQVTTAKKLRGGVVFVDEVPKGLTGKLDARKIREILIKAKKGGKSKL

`COc1ccc(CCNC(=O)[C@@H]2c3ccccc3C(=O)N(Cc3ccccc3Cl)[C@H]2c2ccc(CO)cc2)cc1`: the composite z-score in [1] was 0.0645; in assay [3], -0.0647; in [4] it was -0.0712; in [5], 0.363; in [6], 1.47; in assay [7] it was 0.0463. The composite z-score is 0.579 in assay [8]; -0.014 in assay [9]; 0.207 in assay [10]; 0.218 in assay [11]; 1.14 in [12]; 0.224 in [13]. The composite z-score in [14] is 0.435; in assay [15], 0.495; in assay [16], 0.187; in [18], -0.0833; in assay [19], 0.261. Also, in assay [2], the composite Z-score is -0.145 (inactive). In addition, the z-score in assay [17] was 2.4; in assay [20], -0.745 (inactive).
Consider `C=CCC(OC(C)=O)[C@@H]1[C@@H](N(Cc2ccc(-c3ccccc3)cc2)C(=O)c2cccc3ccccc23)c2cc(OCCCO)ccc2N1C(=O)c1ccc(-c2ccccc2)cc1` (stereo not given in full), for which the composite z-score was -0.0695 in assay [1]; 0.0897 in assay [3]; -0.0783 in assay [4]; 0.175 in assay [5]; 1.17 in assay [6]; 0.674 in assay [7]. The composite z-score is 0.316 in assay [8]; 0.111 in assay [9]; -0.249 in assay [10]; -0.722 in assay [11]; 0.521 in assay [12]; 0.0082 in assay [13]. Moreover, the composite z-score is 0.56 in assay [14]; 0.435 in [15]; -0.0136 in assay [16]; -0.111 in assay [18]; 0.556 in [19]. For the same molecule, in assay [2], the composite Z-score was 0.45 (inactive). Besides, the z-score in assay [17] was 1.68; in assay [20], -0.52 (inactive).
In the case of `C=CCNC(=O)[C@@H]1[C@H]2C(=O)O[C@H](c3ccccc3)[C@H](c3ccccc3)N2[C@H](c2ccc(O)cc2)[C@@]12C(=O)N(C(=O)OCCOC)c1ccc(C#CCNC(N)=O)cc12`, the composite z-score in assay [1] is 0.803; in assay [3], -0.0247; in assay [4] it was -0.0393; in [5], 0.552; in assay [6], 0.737; in assay [7], 0.731. For the same molecule, the composite z-score in [8] is 1.16; in assay [9], 0.155; in assay [10], 1.1; in [11], 0.2; in assay [12] it was 1.16; in [13] it was 1.23. Also, the composite z-score in [14] was 0.746; in assay [15], 1.18; in assay [16], 1.45; in assay [18], 1.03; in assay [19], 0.834. Besides, in assay [2], the composite Z-score was 0.797 (inactive). The z-score in assay [17] was -0.564; in assay [20] it was -1.43 (inactive).
Consider `COC(=O)[C@@]1(Cc2ccc(F)cc2)[C@H]2c3cc(C(=O)N(C)C)n(Cc4ccc(Cl)c(C(F)(F)F)c4)c3C[C@H]2CN1C(=O)c1ccccc1`, for which the composite z-score amounted to 1.03 in assay [1]; 0.405 in [3]; 0.266 in [4]; 0.77 in assay [5]; 3.26 in assay [6]; 1.05 in assay [7]. The composite z-score in assay [8] is 1.31; in [9], -0.899; in assay [10] it was 1.15; in assay [11] it was 2.56; in [12], 1.22; in assay [13], 1.14. Further, the composite z-score in [14] was 1.01; in assay [15], 0.909; in [16] it was -0.542; in assay [18], -0.764; in [19], 1.4. The composite Z-score in assay [2] was 0.623 (inactive). Besides, the z-score in assay [17] is 1.98; in [20] it was 1.04 (inactive).
On to `O=C(NCCN1CCOCC1)[C@@H]1c2ccccc2C(=O)N(C2CCCCC2)[C@H]1c1ccc(CO)cc1`, for which the composite z-score was 0.349 in assay [1]; -0.154 in [3]; -0.147 in assay [4]; 0.625 in assay [5]; 1.29 in assay [6]; -0.0871 in [7]. Further, the composite z-score in assay [8] is 0.68; in assay [9], -1.08; in assay [10], 0.31; in [11], 0.166; in assay [12] it was 0.0657; in [13] it was -0.0962. Also, the composite z-score in assay [14] is 0.74; in assay [15], 0.0603; in [16] it was -0.59; in [18] it was -0.0981; in assay [19] it was -0.403. The composite Z-score in [2] was -0.118 (inactive). The z-score is 2.27 in assay [17] and -0.293 (inactive) in assay [20].
